The values below come from PubChem BioAssay (NCI).

SMILES strings stand for the structures. The panel holds about 83,000 compounds, 20% with a hit somewhere; the sample as a whole holds those more often.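 Plates (96-well) were seeded with cells, treated with compound at one concentration, and incubated for 48 hours before percent growth was determined.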 A number with no mark means an inactive call. The source made the active and inactive calls. The calls were made as follows: active = growth percent below 10; inactive = the rest.

This test relates to MDA-MB-468 breast. Kind of test: NCI-60 one-dose screen, 48 h (100 = growth as untreated, 0 = no growth, -100 = all killed). The note with it: 10 µM unless noted.
Turning to `CN(C)c1nc(-c2ccco2)n2nc(-c3ccco3)cc2n1`, the growth is -22.1% (active). With `O=C(N/N=C/c1c(Cl)cccc1Cl)c1cccc(Nc2ccnc(C(F)(F)F)c2)c1`, the growth was 67.6%. For `CCCCCCCCCNCCCCCCCCC`, the growth was 22.5%. In the case of `O=C(CN1CCN(c2cc(=O)n(-c3ccccc3)c3ccccc23)CC1)Nc1cccc(C(F)(F)F)c1`, the growth is 4.55% (active).
